Source: PubChem (several laboratories)
GIRK2 activator: Activates human GIRK2-containing potassium channels | P48051 | HEK293 GIRK2/NPY4 cells, thallium flux fluorescence | activation (% efficacy), % for hits at 37.5 µM | 34,000 tested, under 10 active;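 active = primary screen hit, no activity in plain HEK293 cells, and in GIRK2-only cells above 5% efficacy rising with concentration; inactive = the rest, including fluorescent compounds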;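 note: efficacy is normalized control-subtracted fluorescence 15 s after thallium addition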
Target sequence (P48051 whole entry, looked up): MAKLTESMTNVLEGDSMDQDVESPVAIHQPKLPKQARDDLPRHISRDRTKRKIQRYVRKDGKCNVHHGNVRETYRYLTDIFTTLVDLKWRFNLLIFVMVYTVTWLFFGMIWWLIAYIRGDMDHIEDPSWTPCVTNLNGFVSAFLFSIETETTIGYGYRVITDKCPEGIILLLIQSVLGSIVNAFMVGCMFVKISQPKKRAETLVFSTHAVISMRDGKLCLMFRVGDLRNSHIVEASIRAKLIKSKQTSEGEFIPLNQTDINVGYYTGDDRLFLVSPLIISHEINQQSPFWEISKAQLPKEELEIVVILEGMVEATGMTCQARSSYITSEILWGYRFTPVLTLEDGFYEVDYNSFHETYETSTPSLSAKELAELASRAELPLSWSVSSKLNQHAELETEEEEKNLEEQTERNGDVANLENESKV
GluA2 TARP mod: GluA2-stargazin AMPA receptor complex modulation; HEK293 GluA2+stargazin, membrane potential dye (FDSS), glutamate EC50; hits were called plate by plate, in both directions; calls only at 30 µM; actives 3.5% (n = 40,000); AID 1259245;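 active = any of four per-well response measures lying three or more SD from its plate-wide compound average, in either direction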
* hit, by the source's call; i = inactive; nt = no result given; + = active, no number; ! = not confirmed by another sample; [ ] = remark or other dose. This excerpt belongs to a sample that is enriched for hits.

SMILES	GIRK2 activator	GluA2 TARP mod
COc1ccc(C)cc1NC(=O)c1nnn(-c2ccc(C)c(F)c2)c1C	nt	i
CS(=O)(=O)N1CCCc2ccc(NC(=O)NC3CCCCC3)cc21	i	nt
CC(C)N(C(=O)C(=O)c1c[nH]c2ccccc12)C(C)C	nt	i
Cc1cccc(Cn2c(C3CC(=O)N(Cc4ccc(F)cc4)C3)nc3ccccc32)c1 (stereo not given)	nt	i
CCc1c(C)nc(SCC(=O)Nc2cc(C(F)(F)F)ccc2Cl)[nH]c1=O	nt	+
COc1ccc(S(=O)(=O)NCc2nnnn2-c2ccc(F)c(F)c2)cc1	nt	i
Cc1nc2c(sc3ccccc32)c(=O)n1CC(=O)Nc1ccc(Cl)cc1	i	nt
COC(=O)NCC(O)Cc1ccccc1 (stereo not given)	i	i
O=C(NCC1COC2(CCCCC2)O1)c1ccc(Cl)c([N+](=O)[O-])c1 (stereo not given)	i	i
Cn1c(=O)[nH]c(=O)c2c1nc(N1CCOCC1)n2CCCn1c(N2CCOCC2)nc2c1c(=O)[nH]c(=O)n2C	nt	i
O=C(CCc1ccccc1)NCCC(O)c1ccccc1 (stereo not given)	i	+
COc1ccc(Nc2cc(C)nc(NCCNC(=O)c3nccc(C)n3)n2)cc1	i	nt
O=C(COc1ccc(Cl)cc1)NCCS(=O)(=O)N1CCN(c2ccccn2)CC1	i	i
Cc1ccc(C(C)C)c(OCCCn2c(CCCO)nc3ccccc32)c1	i	i
COc1ccc(-c2noc(C3CC(=O)N(c4ccc5c(c4)OCO5)C3)n2)cc1OC (stereo not given)	i	i
CC(=O)Oc1ccc2c(c1)O/C(=C\c1c(F)cccc1Cl)C2=O	nt	i
NCC1CCN(Cc2ccsc2)CC1	i	i
Cc1ccc(S(=O)(=O)/C(C#N)=C/N2CCN(Cc3ccc4c(c3)OCO4)CC2)cc1C	i	i
Cc1n[nH]c(C)c1S(=O)(=O)N1CCN(c2ccc3nnc(C4CC4)n3n2)CC1	i	+
O=C(CS(=O)(=O)c1ccc(Br)s1)Nc1nccs1	i	i
Cc1cc(O)c(C(c2ccco2)c2c(O)cc(C)n(C)c2=O)c(=O)n1C	i	i
CCOc1ccccc1C(=O)NCC1CCN(c2ncccn2)CC1	i	+
COc1cc(COCC2CCN(C(=O)c3ccsc3)CC2)cc(OC)c1	i	i
O=C(CCc1csc(NS(=O)(=O)c2ccccc2)n1)Nc1nc2ccccc2s1	i	i
CC(C(=O)N1CCCC1)c1ccc([N+](=O)[O-])cc1 (stereo not given)	nt	i
SMILES	GIRK2 activator	GluA2 TARP mod
O=S(=O)(/C=C/c1ccccc1)N1CCN(c2ccc(-c3ccco3)nn2)CC1	i	i
CCC(CC)C(=O)Nc1cc(C)nn1-c1nc2c(cnn2-c2cccc(C)c2)c(=O)[nH]1	i	+
O=C(C1CCCC1)N1CCN(c2ccc(-c3ccc(Cl)cc3)nn2)CC1	i	+
O=C(Nc1c(F)cccc1F)N1CCC(Cn2c(COc3ccccc3)nc3ccccc32)CC1	i	i
Cc1ccc(-c2cc(C(F)F)n3ncc(C(=O)NCc4c(C)nn(C)c4C)c3n2)cc1	nt	i
Cc1ccc(C)c(NC(=O)Cn2c(=O)c(CNc3ccccc3)cc3cc4c(cc32)OCCO4)c1	i	+
N#Cc1ccc(S(=O)(=O)c2c[nH]c3c(F)cccc3c2=O)cc1	i	i
COc1ccc(OC)c(NC(=O)/C(C#N)=C/c2ccc(C(C)C)cc2)c1	i	i
CC(=O)c1cccc(NC(=O)c2ccc(=O)n(Cc3cccc([N+](=O)[O-])c3)c2)c1	i	+
O=C(NC(c1ccccc1)c1ccccc1)c1ccc(S(=O)(=O)NCc2ccco2)o1	i	+
CCOc1cc(C(=O)Nc2nnc(-c3cc(C)n(C)n3)o2)cc(OCC)c1OCC	i	+
CCCNC(=O)Cn1nc2c(c1NC(=O)C1(c3ccc(Cl)cc3)CCCC1)CSC2	i	i
COc1ccccc1NC(=O)Nc1ccc(Nc2ccc(-n3nc(C)cc3C)nn2)cc1	i	i
COc1ccc(F)cc1S(=O)(=O)NCC1COC2(CCCCC2)O1 (stereo not given)	i	i
CCOc1nn(CC)cc1C(=O)O	i	i
CN(C)S(=O)(=O)c1ccc(C(=O)NCC2CCN(C(=O)COc3ccccc3)CC2)cc1	i	i
Cc1cccc(-n2ncc3c(=O)[nH]c(-n4nc(C)cc4NC(=O)C4CC4)nc32)c1	i	i
C=CCN1CC(c2nc3ccccc3n2Cc2ccccc2C)CC1=O (stereo not given)	nt	i
Cc1sc2ncn(CC(=O)N3CCCC3)c(=O)c2c1-c1ccc(Br)cc1	nt	i
COc1ccc(CNC(=O)/C(C#N)=C/N2CCN(Cc3ccc4c(c3)OCO4)CC2)cc1	i	+
O=C(NCc1ccccc1)C(=O)c1cn(CC(=O)N2CCOCC2)c2ccccc12	nt	i
O=C(CCn1nc(-c2ccc(Cl)cc2)c2ccccc2c1=O)NC1CCCCC1	nt	+
CCN1CC(c2nc3ccccc3n2Cc2ccc(Cl)cc2Cl)CC1=O (stereo not given)	nt	+
COc1ccccc1-c1c(C)oc2cc(OC(=O)N3CCOCC3)ccc2c1=O	nt	i
O=C1CC(c2nc3ccccc3n2Cc2ccc(F)cc2)CN1Cc1ccccc1 (stereo not given)	nt	+
SMILES	GIRK2 activator	GluA2 TARP mod
COc1cc(C)ccc1OCC(=O)N1CCN(c2ccc3nnc(C)n3n2)CC1	i	+
Cc1cc([N+](=O)[O-])ccc1NC(=O)c1ccc(=O)n(Cc2cccc(C(F)(F)F)c2)c1	i	+
O=C(CC1CCCCN1S(=O)(=O)c1ccccc1)NC1CCCCCC1 (stereo not given)	nt	+
O=C1CCCCN1c1ccc(NS(=O)(=O)c2ccc3c(c2)OCCO3)cc1	i	i
COc1ccc(-c2nc(CCNS(=O)(=O)c3cccc(F)c3)cs2)cc1OC	nt	i
Cc1ccc(N2CC(c3nc4ccccc4n3Cc3ccccc3C)CC2=O)cc1 (stereo not given)	nt	i
CC(C)c1nnc(C2CCN(C(=O)c3ccc4ncsc4c3)CC2)o1	i	i
COc1ccc(CC(=O)Nc2cc(C3CC3)nn2-c2nc(C(C)C)cc(=O)[nH]2)cc1OC	i	i
COc1ccc(C(=O)NCCn2ncc3c(N4CCCCCC4)ncnc32)cc1OC	i	i
O=C(NCc1ccccc1)C(=O)NCC1CCN(Cc2ccco2)CC1	i	i
CCc1ccc(S(=O)(=O)Nc2ccc3c(c2)N(C(=O)C(C)(C)C)CC3)s1	i	+
Cc1cccc(C(=O)N2CCC3(CC2)CC(=O)c2ccccc2O3)c1	nt	+
COc1cn(CC(=O)NCc2ccco2)c(CSc2ccc(C)cc2)cc1=O	i	i
COc1ccccc1CNC(=O)Cn1nc(-c2ccc(Cl)cc2)ccc1=O	i	i
Cn1c(-c2ccccn2)nn(CCNC(=O)C2(c3ccc(Cl)cc3)CCCC2)c1=O	i	+
CC(=O)N1CCc2c(sc(NC(=O)c3cc(C)no3)c2C(N)=O)C1	i	+
Cn1ccnc1N1CCN(CC(=O)NCc2ccccc2Cl)CC1	i	i
CCOc1ccc(-n2nnnc2CN2CCN(S(=O)(=O)Cc3ccccc3)CC2)cc1	i	i
O=C(NCc1cccs1)c1coc(NC(=O)c2ccco2)n1	i	+
COc1cccc2cc(C(=O)N3CCC(OC)CC3)oc12	i	i
